In PubChem BioAssay AID618 (Sanford-Burnham Center for Chemical Genomics, 2007) one finds outcome data, which are given here for 120 compounds.

The whole screen tested about 87,000 compounds, of which about 540 (0.62%) were called active. How the calls were made is not given here. The sample as a whole holds a higher share of actives than the screen did. Results with a measured potency or affinity are listed apart.

This assay can be described thus: MT1-MMP gene expression reporter suppression – cell-based, luciferase reporter, luminescence (AID 618).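 Further: actives suppress MT1-MMP promoter-driven transcription so potencies describe inhibitors.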 Particulars: MT1-MMP promoter luciferase reporter cells. (Reporter assays use an easily measured gene product as a stand-in for the process of interest.)
For the compound `COc1ccc(CCNC(=O)Cn2cnc3c(nnn3Cc3ccccc3F)c2=O)cc1OC`, the compound was classed as inactive.

As for `CCOC(=O)c1[nH]c(C)c(C(=O)Nc2ccccc2F)c1C`, the call was inactive.

As to `COc1ccc2[nH]c3nc(SCc4nnc(-c5ccc(C)cc5)o4)nnc3c2c1`, the result was inactive.

`CCOc1ccccc1Nc1nc(N)nc(CN(C)C2CCCCC2)n1`: the result was inactive.

`O=C(Nc1ccc(S(=O)(=O)N2CCOCC2)cc1)c1cccs1`: the compound was called inactive.

`O=C(Nc1ccc(NC(=O)c2ccco2)nc1)c1cccnc1`: the call was inactive.

Take `CCC1=Nc2cc(C(=O)NCCCOC)ccc2Sc2ccccc21`: the call was active.

As for `O=C1c2ccccc2C(=O)C1c1ccc2ccccc2n1`, the compound was classed as active.

Regarding `O=C(Nc1nc2c(s1)CCCC2)c1ccc(Br)o1`, the result was inactive.

As for `CCCNC(=O)c1oc2ccc3c(c2c1C)C(=O)CC(C)(C)O3`, the compound was classed as inactive.

With `COc1ccc(-n2c(Cc3cccn3C)nnc2SCC(=O)Nc2cccc(NC(C)=O)c2)cc1`, the result was inactive.

Consider `Cc1cccc(-n2ncc(C#N)c2N)c1`, for which the compound was called inactive.

`CCOC(=O)C(C)Oc1cccc2c(=O)n(CC(=O)NCc3ccco3)ccc12` (stereo not given): the outcome was active.

Regarding `COc1ccc2nc(NC(=O)c3ccoc3C)sc2c1`, the compound was called inactive.

With `C(=N\n1cnnc1)/c1ccc(OCc2cccc3ccccc23)cc1`, the outcome was inactive.

Consider `CSc1ccccc1C(=O)Nc1nccs1`, for which the result was inactive.

As to `c1ccc(NC2=Nc3ccccc3CC2)cc1`, the call was inactive.

For the compound `Cn1ccnc1SCc1cn2ccccc2n1`, the result was inactive.

Turning to `O=C(CSc1nnc(Cc2ccccc2)o1)NC1CCCCC1`, the compound was called inactive.

`Clc1ccc2nc(N3CCCCC3)sc2c1`: the compound was called inactive.

On to `CC(C)C(=O)N(Cc1cc2ccccc2[nH]c1=O)C(C)C`, for which the outcome was inactive.

As to `COc1ccc(-c2cc(N)n(S(=O)(=O)c3c(F)c(F)c(F)c(F)c3F)n2)cc1OC`, the call was active.

Turning to `COc1cccc(C(=O)Nc2ccc(NC(C)=O)cn2)c1`, the outcome was inactive.

`CC(=O)c1ccc(NS(=O)(=O)c2ccc(CC(C)C)cc2)cc1`: the compound was called inactive.

As for `O=C(COc1ccc(Cl)cc1Cl)Nc1ccc(Cl)cn1`, the compound was called inactive.

Turning to `CCOC(=O)c1ccc(N=CC2=C(O)CC(c3ccco3)CC2=O)cc1` (stereo not given), the outcome was inactive.

Regarding `CCN(C(=O)Cc1ccc(Br)cc1)C1CCCCC1`, the compound was called inactive.

In the case of `CC1C=CC(C)C(C(=O)O)C1C(=O)O` (stereo not given), the call was inactive.

Turning to `CC(/C=C/c1ccc(O)cc1)=N/O`, the outcome was inactive.

As to `Cc1cccc(C2N(c3ccc(F)cc3)C(=O)C3CCCN32)c1` (stereo not given), the call was inactive.

`O=C(CCN1C(=O)COc2ccccc21)NCc1cccnc1`: the outcome was inactive.

Regarding `CN(C)CCCN1c2ccccc2Sc2ccc(C(F)(F)F)cc21`, the call was inactive.

`c1ccc(-c2nc3ccccc3o2)nc1`: the result was inactive.

With `c1ccc(-c2noc(-c3cccc4ccccc34)n2)nc1`, the compound was called active.

As for `Cc1nn(Cc2nc(-c3cccs3)no2)c(C)c1Br`, the compound was called inactive.

Consider `O=C(Oc1ccnc2cc(Cl)ccc12)N1CCOCC1`, for which the compound was called inactive.

Consider `Nc1nc(Nc2cccc(F)c2)nc2ccccc12`, for which the result was inactive.

Consider `Cc1cc(C(=O)CN2C(=O)C3CC=CCC3C2=O)c(C)n1-c1ccccc1` (stereo not given), for which the compound was called inactive.

Turning to `O=C(CCCO)c1ccc2c(c1)OCCO2`, the call was inactive.

With `C=CCc1cccc(/C=N/n2c(C)nnc2C)c1O`, the call was inactive.

On to `O=C1c2ccccc2S(=O)(=O)N1Cc1cc(=O)n2ccsc2n1`, for which the result was inactive.

As for `Cn1c(=NC(=O)CCl)sc2ccccc21`, the call was active.

Turning to `Cc1cccc(-n2nnnc2SC(C)C(=O)NCCC2=CCCCC2)c1` (stereo not given), the result was inactive.

As to `CC(=O)Nc1nnc(Cc2ccccc2)s1`, the compound was classed as inactive.

Take `Cc1ccccc1/C=C1\CCCc2ccccc2C1=O`: the compound was called inactive.

As to `CN(C)C(=O)CCc1nc(-c2ccc(C(C)(C)C)cc2)no1`, the outcome was inactive.

On to `O=C1CC(c2ccco2)c2ccc3ccccc3c2N1` (stereo not given), for which the compound was called inactive.

`Cc1ccc(NC(=O)c2noc3c2CCCCC3)cc1C`: the outcome was inactive.

Consider `Cc1ccc(C(=O)N(c2ccccn2)C(C)c2ccco2)cc1` (stereo not given), for which the result was inactive.

On to `COc1ccc(S(=O)(=O)Nc2cc(Cl)ccc2OC)cc1`, for which the outcome was active.

Take `COc1ccccc1CC(=O)N1CCN(c2cccc(C(F)(F)F)c2)CC1`: the outcome was inactive.

For `CCc1c(C)nc2ncnn2c1N1CCCC(C(=O)Nc2ccc(NC(C)=O)cc2)C1` (stereo not given), the compound was called inactive.

Turning to `Nc1sc2c(c1C(=O)NC1CCS(=O)(=O)C1)CCCC2` (stereo not given), the compound was called inactive.

As to `Cc1nnc(NC(=O)C2COc3ccccc3O2)s1` (stereo not given), the outcome was inactive.

Take `CCCOC(=O)c1[nH]c2c(c1C)C(=O)CC(c1cccs1)C2` (stereo not given): the call was active.

With `COc1cc2c(cc1OC)C1C/C(=N\O)C(CC(C)C)CN1CC2` (stereo not given), the compound was classed as inactive.

`Cc1cc2nc(-c3ccc(NC(=O)C(C)C)cc3)oc2cc1C`: the call was inactive.

As for `O=C(OCn1ncc(Br)c(Br)c1=O)c1ccc(F)cc1`, the compound was classed as active.

On to `CCC(C)NCC(=O)Nc1ccc(-c2nc3cc(NC(=O)CNC(C)CC)ccc3o2)cc1` (stereo not given), for which the result was inactive.

Regarding `CCOC(=O)c1ccc2nc(NC(=O)c3cccs3)sc2c1`, the compound was classed as inactive.

Regarding `O=c1oc2ccccc2n1CCCOc1ccccc1`, the outcome was inactive.

Consider `Cn1c(=O)c2c(nc(SCCCC#N)n2Cc2c(F)cccc2Cl)n(C)c1=O`, for which the call was inactive.

As to `Cc1ccc2c(c1)c1c3n2CCCNC3CCC1` (stereo not given), the call was inactive.

As for `c1ccc(OCCSc2nnnn2-c2ccccc2)cc1`, the compound was classed as inactive.

Regarding `COc1cccc(CSc2nc3sc(C)c(C)c3c(=O)n2Cc2ccco2)c1`, the call was inactive.

For `C[C@@H](NC(=O)c1coc(=O)c(Br)c1)c1ccccc1`, the outcome was inactive.

With `C=CCOc1ccc2nc(NC(=O)OC)[nH]c2c1`, the outcome was active.

Consider `Cc1oc2c(c1C(=O)c1ccccc1)C(=O)C(=O)c1ccccc1-2`, for which the result was active.

In the case of `COC(=O)N1[C@H](C)C=C[C@]1(Cc1ccccc1)C(=O)OC`, the outcome was inactive.

Consider `COCC(C)n1c(C)cc(C(=O)COC(=O)c2n[nH]c3ccccc23)c1C` (stereo not given), for which the compound was classed as inactive.

As to `S=C(Nc1ccccc1)c1ccccn1`, the compound was called inactive.

On to `CCCNc1cc(C)oc(=O)c1C(=O)CCC`, for which the compound was called inactive.

As to `Cc1ccc(-c2c(C(=O)N3CCOCC3)oc(=O)c3ccccc23)cc1`, the call was inactive.

`Cc1ccc(C2CC(c3ccco3)n3ncnc3N2)cc1` (stereo not given): the outcome was inactive.

As to `CC(C)Oc1ccccc1C1CC(=O)Nc2cc3c(cc21)OCO3` (stereo not given), the outcome was active.

`CC1(C)CC(=O)N(c2ccccc2)C1(C)O` (stereo not given): the compound was called inactive.

Regarding `COc1ccc(OC)c(NS(=O)(=O)c2ccc(N3CCCC3=O)cc2)c1`, the compound was classed as active.

Consider `COc1ccc(N/C=C\C(=O)c2ccc3c(c2)OCO3)cc1`, for which the call was inactive.

In the case of `CCc1ccc(-c2cn3nc(C)c(C)nc3n2)cc1`, the compound was called active.

As for `CCCS(=O)(=O)C(=C(Nc1ccc(OC)cc1)Nc1ccc(OC)cc1)S(=O)(=O)CCC`, the result was inactive.

As to `Cc1ccc(-n2ncc3c(NCCCOC(C)C)ncnc32)c(C)c1`, the compound was called inactive.

On to `Cc1cc(C)n(-c2nc3c(c(=O)[nH]c(=O)n3C)n2CCc2ccccc2)n1`, for which the call was inactive.

In the case of `COC(=O)c1ccc(OC(=O)c2ccc(OCc3c(C)noc3C)c(OC)c2)cc1`, the compound was called inactive.

For the compound `O=c1c2c(nc3cc(-c4ccccc4)[nH]n13)CCC2`, the outcome was inactive.

`CC1=C(C)/C(=N\OS(=O)(=O)c2ccccc2)C=CC1=O`: the outcome was inactive.

With `Cc1ccc(S(=O)(=O)NC2=NCN(C3CCCCC3)CN2)cc1`, the result was inactive.

`Oc1ccc(F)cc1-c1cc(-c2ccc3c(c2)OCCO3)n[nH]1`: the compound was called inactive.

Consider `NCCCCCc1nnc(SCc2cccc(Cl)c2)o1`, for which the call was inactive.

As to `CCc1nn2cc(-c3ccccc3)nc2s1`, the result was active.

As to `OC(CCCCN1CCCCC1)c1ccccc1` (stereo not given), the compound was called inactive.

Consider `N#Cc1nn(-c2ccccc2)nc1N1CCCCC1`, for which the outcome was inactive.

For the compound `O=C(Nc1cccc(O)c1)c1ccccc1`, the compound was classed as inactive.

On to `COc1cc(-c2nnc3n2N=C(c2ccccc2)CS3)cc(OC)c1OC`, for which the result was active.

For `COc1ccc(CCNS(=O)(=O)c2ccc(N3CCCC3=O)cc2)cc1`, the compound was called inactive.

In the case of `Cc1nc(-c2cccc(NC(=O)c3cccs3)c2)cs1`, the outcome was inactive.

Regarding `CC1=C(C)C(=O)N(c2ccc(C(=O)O)cc2)C1=O`, the call was inactive.

As for `COc1ccc(N=C2SCC(=O)N2c2ccc(OC)cc2)cc1`, the outcome was inactive.

Turning to `Cc1cc(/C=N/n2cnnc2)c(C)n1-c1ccc(OCc2ccccc2F)cc1`, the outcome was inactive.

`CCCn1c(=O)c2ccccc2n2c(SCC(=O)c3cc(C)n(CCOC)c3C)nnc12`: the outcome was inactive.

`Cc1ccnn1CCSCC(=O)O`: the result was inactive.

For `Cc1ccc2c(c1)CCCN2C(=O)C1CCCO1` (stereo not given), the result was inactive.

For the compound `Cn1c(-c2ccco2)nc2cc3ccccc3cc21`, the call was active.

With `O=C(c1ccco1)N1CCN=C1SCc1ccc(F)cc1`, the call was inactive.

Regarding `CC(=O)Nc1ccc(NC(=O)C2CCCN(c3ncccn3)C2)cc1` (stereo not given), the call was inactive.

For `COc1ccccc1NC(=S)NNC(=O)c1ccccc1`, the outcome was inactive.

Regarding `O=C1CCCCCN1C(=O)c1ccc(C(=O)N2CCCCCC2=O)cc1`, the compound was classed as inactive.

For `CCCCn1c(SCC(=O)N2CCOCC2)nnc1-c1cccs1`, the call was inactive.

In the case of `Cc1cc(N2CC34C=CC(O3)C(C(=O)O)C4C2=O)no1` (stereo not given), the compound was classed as inactive.

For `Cc1cc(C)n(-c2ccc(C(=O)OCc3nnc(-c4ccccc4)o3)cc2)n1`, the result was inactive.

As to `COc1ccc(OC)c(Nc2cc(-c3ccccc3)nc(N)n2)c1`, the result was active.

`CCOC(=O)c1cnc(SCC(=O)c2ccc(C)cc2)nc1N`: the result was inactive.

Turning to `O=C(Nc1ccc(CN2CCOCC2)cc1)c1cc2ccccc2o1`, the compound was called inactive.

On to `CCSc1nnc(-c2ccc(S(=O)(=O)N3CCOCC3)cc2)n1CC1CCCO1` (stereo not given), for which the compound was called inactive.

As to `OCCN1CCN(CCCN2c3ccccc3Sc3ccc(Cl)cc32)CC1`, the compound was classed as inactive.

In the case of `Cc1ccnn1CC(=O)N/N=C/c1ccco1`, the compound was classed as inactive.

For `CCOc1ccc(Br)cc1/C(C)=N\NC1=NCCN1`, the compound was classed as inactive.

As to `O=C(O)CNS(=O)(=O)c1cc(Cl)c(Cl)cc1Cl`, the compound was classed as inactive.

For the compound `CCOc1ccc(C2c3c(oc4ccccc4c3=O)C(=O)N2CCCN2CCOCC2)cc1OCC` (stereo not given), the outcome was inactive.

With `CSc1nc2nc(C(F)(F)F)cc(-c3ccccc3)n2n1`, the compound was called inactive.

As for `O=C(Oc1ccc2ccccc2c1)c1ccco1`, the compound was classed as inactive.
